# Source: PubChem BioAssay AID1159580 (chemical genetic matrix, 2015)
# Several values for one entry are separate records, joined by “and”; a condition that tells them apart may be missing. Equal entries are not always repeated. Hit rate of the full screen: of about 5,500 compounds, about 2,000 (36%) were called active. Another 18% or so got no clear call; they are omitted. Rule as the data show it: active = normalized growth mostly below about 0.91 (no sharp cut-off); inconclusive = no clear call, values can overlap the other calls; inactive = mostly above about 0.92. This is one part of the list.
# Test: chemical genetic growth profiling, strain panel (AID 1159580);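 also: tested at 20 µM; growth read once vehicle control cultures reached saturation at 30 °C; 1 = growth at the plate median or of vehicle wells; lower values mean less growth of the strain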
# Settings: growth OD
structure (smiles),measurement,setting,value
O=C(O)Cc1cc(I)c(Oc2cc(I)c(O)c(I)c2)c(I)c1,normalized growth,"S. cerevisiae deletion strains, locus YAL013W, strain DEP1, stronger effect = lower value",0.948 (inactive)
same,normalized growth,"S. cerevisiae deletion strains, locus YBR021W, strain FUR4, stronger effect = lower value",1.03 (inactive)
same,normalized growth,"S. cerevisiae deletion strains, locus YBR229C, strain ROT2, stronger effect = lower value",0.936 (inactive)
same,normalized growth,"S. cerevisiae deletion strains, locus YCL029C, strain bik1, stronger effect = lower value",0.96 (inactive)
same,normalized growth,"S. cerevisiae deletion strains, locus YDL035C, strain GPR1, stronger effect = lower value",0.982 (inactive)
same,normalized growth,"S. cerevisiae deletion strains, locus YDL074C, strain BRE1, stronger effect = lower value",0.942 (inactive)
same,normalized growth,"S. cerevisiae deletion strains, locus YDL101C, strain DUN1, stronger effect = lower value",0.955 (inactive)
same,normalized growth,"S. cerevisiae deletion strains, locus YDL134C, strain PPH21, stronger effect = lower value",0.968 (inactive)
same,normalized growth,"S. cerevisiae deletion strains, locus YDL185W, strain tfp1, stronger effect = lower value",0.931 (inactive)
same,normalized growth,"S. cerevisiae deletion strains, locus YDL192W, strain arf1, stronger effect = lower value",0.957 (inactive)
same,normalized growth,"S. cerevisiae deletion strains, locus YDR101C, strain arx1, stronger effect = lower value",0.979 (inactive)
same,normalized growth,"S. cerevisiae deletion strains, locus YDR150W, strain NUM1, stronger effect = lower value",0.943 (inactive)
same,normalized growth,"S. cerevisiae deletion strains, locus YDR162C, strain NBP2, stronger effect = lower value",0.847 (inactive)
same,normalized growth,"S. cerevisiae deletion strains, locus YDR318W, strain mcm21, stronger effect = lower value",0.98 (inactive)
same,normalized growth,"S. cerevisiae deletion strains, locus YDR388W, stronger effect = lower value",0.955 (inactive)
same,normalized growth,"S. cerevisiae deletion strains, locus YDR502C, strain sam2, stronger effect = lower value",0.957 (inactive)
same,normalized growth,"S. cerevisiae deletion strains, locus YEL061C, strain CIN8, stronger effect = lower value",0.964 (inactive)
same,normalized growth,"S. cerevisiae deletion strains, locus YER110C, stronger effect = lower value",0.973 (inactive)
same,normalized growth,"S. cerevisiae deletion strains, locus YER155C, strain BEM2, stronger effect = lower value",0.97 (inactive)
same,normalized growth,"S. cerevisiae deletion strains, locus YER167W, strain BCK2, stronger effect = lower value",0.97 (inactive)
same,normalized growth,"S. cerevisiae deletion strains, locus YGL078C, strain dbp3, stronger effect = lower value",0.94 (inactive)
same,normalized growth,"S. cerevisiae deletion strains, locus YGL086W, strain mad1, stronger effect = lower value",0.982 (inactive)
same,normalized growth,"S. cerevisiae deletion strains, locus YGL248W, strain PDE1, stronger effect = lower value",0.965 (inactive)
same,normalized growth,"S. cerevisiae deletion strains, locus YGR078C, strain PAC10, stronger effect = lower value",0.958 (inactive)
same,normalized growth,"S. cerevisiae deletion strains, locus YGR135W, strain pre9, stronger effect = lower value",0.942 (inactive)
same,normalized growth,"S. cerevisiae deletion strains, locus YGR229C, strain SMI1, stronger effect = lower value",0.973 (inactive)
same,normalized growth,"S. cerevisiae deletion strains, locus YGR252W, strain gcn5, stronger effect = lower value",1.06 (inactive)
same,normalized growth,"S. cerevisiae deletion strains, locus YHR030C, strain SLT2, stronger effect = lower value",0.989 (inactive) and 0.84 (active)
same,normalized growth,"S. cerevisiae deletion strains, locus YHR079C, strain IRE1 (second series), stronger effect = lower value",0.973 (inactive)
same,normalized growth,"S. cerevisiae deletion strains, locus YHR079C, strain IRE1, stronger effect = lower value",0.762 (active)
same,normalized growth,"S. cerevisiae deletion strains, locus YHR094C, strain hxt1, stronger effect = lower value",0.956 (inactive)
same,normalized growth,"S. cerevisiae deletion strains, locus YHR129C, strain ARP1, stronger effect = lower value",0.976 (inactive)
same,normalized growth,"S. cerevisiae deletion strains, locus YHR200W, strain rpn10, stronger effect = lower value",0.959 (inactive)
same,normalized growth,"S. cerevisiae deletion strains, locus YIL066C, strain RNR3, stronger effect = lower value",0.97 (inactive)
same,normalized growth,"S. cerevisiae deletion strains, locus YIL073C, strain SPO22, stronger effect = lower value",1.02 (inactive)
same,normalized growth,"S. cerevisiae deletion strains, locus YIL125W, strain kgd1, stronger effect = lower value",0.944 (inactive)
same,normalized growth,"S. cerevisiae deletion strains, locus YIR030C, strain dcg1, stronger effect = lower value",0.939 (inactive)
same,normalized growth,"S. cerevisiae deletion strains, locus YJL095W, strain BCK1, stronger effect = lower value",0.924 (inactive) and 0.892 (inactive)
same,normalized growth,"S. cerevisiae deletion strains, locus YJL134W, strain LCB3, stronger effect = lower value",0.954 (inactive)
same,normalized growth,"S. cerevisiae deletion strains, locus YJL168C, strain set2, stronger effect = lower value",0.942 (inactive)
same,normalized growth,"S. cerevisiae deletion strains, locus YJL187C, strain SWE1 (second series), stronger effect = lower value",0.949 (inactive)
same,normalized growth,"S. cerevisiae deletion strains, locus YJR043C, strain POL32, stronger effect = lower value",1.06 (inactive)
same,normalized growth,"S. cerevisiae deletion strains, locus YJR066W, strain TOR1, stronger effect = lower value",0.864 (inactive)
same,normalized growth,"S. cerevisiae deletion strains, locus YJR075W, strain HOC1, stronger effect = lower value",1 (inactive)
same,normalized growth,"S. cerevisiae deletion strains, locus YKL009W, strain mrt4, stronger effect = lower value",0.945 (inactive)
same,normalized growth,"S. cerevisiae deletion strains, locus YKL068W, stronger effect = lower value",0.917 (active)
same,normalized growth,"S. cerevisiae deletion strains, locus YKL085W, strain MDH1 (second series), stronger effect = lower value",0.924 (active)
same,normalized growth,"S. cerevisiae deletion strains, locus YKL085W, strain MDH1, stronger effect = lower value",0.924 (active)
same,normalized growth,"S. cerevisiae deletion strains, locus YKL190W, strain CNB1, stronger effect = lower value",0.946 (inactive)
same,normalized growth,"S. cerevisiae deletion strains, locus YKR001C, strain vps1, stronger effect = lower value",0.931 (inactive)
same,normalized growth,"S. cerevisiae deletion strains, locus YLR039C, strain RIC1, stronger effect = lower value",0.817 (inactive)
same,normalized growth,"S. cerevisiae deletion strains, locus YLR058C, strain SHM2, stronger effect = lower value",0.959 (inactive)
same,normalized growth,"S. cerevisiae deletion strains, locus YLR102C, strain apc9, stronger effect = lower value",0.935 (inactive)
same,normalized growth,"S. cerevisiae deletion strains, locus YLR113W, strain HOG1, stronger effect = lower value",0.418 (active)
same,normalized growth,"S. cerevisiae deletion strains, locus YLR262C, strain YPT6, stronger effect = lower value",0.749 (inactive)
same,normalized growth,"S. cerevisiae deletion strains, locus YLR268W, strain sec22, stronger effect = lower value",0.963 (inactive)
same,normalized growth,"S. cerevisiae deletion strains, locus YLR330W, strain CHS5, stronger effect = lower value",0.967 (inactive)
same,normalized growth,"S. cerevisiae deletion strains, locus YLR342W, strain FKS1 (second series), stronger effect = lower value",1.02 (inactive)
same,normalized growth,"S. cerevisiae deletion strains, locus YLR371W, strain rom2, stronger effect = lower value",0.987 (inactive)
same,normalized growth,"S. cerevisiae deletion strains, locus YLR418C, strain cdc73, stronger effect = lower value",0.911 (inactive)
same,normalized growth,"S. cerevisiae deletion strains, locus YML016C, strain PPZ1, stronger effect = lower value",0.95 (inactive)
same,normalized growth,"S. cerevisiae deletion strains, locus YML032C, strain rad52, stronger effect = lower value",0.983 (inactive)
same,normalized growth,"S. cerevisiae deletion strains, locus YML124C, strain tub3, stronger effect = lower value",0.951 (inactive)
same,normalized growth,"S. cerevisiae deletion strains, locus YMR078C, strain ctf18, stronger effect = lower value",0.96 (inactive)
same,normalized growth,"S. cerevisiae deletion strains, locus YMR223W, strain ubp8, stronger effect = lower value",1.01 (inactive)
same,normalized growth,"S. cerevisiae deletion strains, locus YMR263W, strain SAP30, stronger effect = lower value",0.944 (inactive)
same,normalized growth,"S. cerevisiae deletion strains, locus YMR307W, strain GAS1, stronger effect = lower value",1.07 (inactive)
same,normalized growth,"S. cerevisiae deletion strains, locus YNL067W, strain RPL9B, stronger effect = lower value",0.969 (inactive)
same,normalized growth,"S. cerevisiae deletion strains, locus YNL128W, strain TEP1, stronger effect = lower value",0.952 (inactive)
same,normalized growth,"S. cerevisiae deletion strains, locus YNL153C, strain GIM3, stronger effect = lower value",0.951 (inactive)
same,normalized growth,"S. cerevisiae deletion strains, locus YNL183C, strain NPR1, stronger effect = lower value",0.829 (inactive)
same,normalized growth,"S. cerevisiae deletion strains, locus YNL233W, strain BNI4, stronger effect = lower value",0.968 (inactive)
same,normalized growth,"S. cerevisiae deletion strains, locus YNL250W, strain rad50, stronger effect = lower value",0.923 (inactive)
same,normalized growth,"S. cerevisiae deletion strains, locus YNL271C, strain bni1, stronger effect = lower value",0.942 (inactive)
same,normalized growth,"S. cerevisiae deletion strains, locus YNL298W, strain CLA4, stronger effect = lower value",0.952 (inactive)
same,normalized growth,"S. cerevisiae deletion strains, locus YNL307C, strain MCK1, stronger effect = lower value",0.982 (inactive)
same,normalized growth,"S. cerevisiae deletion strains, locus YNL322C, strain KRE1, stronger effect = lower value",0.962 (inactive)
same,normalized growth,"S. cerevisiae deletion strains, locus YNR052C, strain pop2, stronger effect = lower value",0.973 (inactive)
same,normalized growth,"S. cerevisiae deletion strains, locus YOL006C, strain TOP1, stronger effect = lower value",0.862 (inactive)
same,normalized growth,"S. cerevisiae deletion strains, locus YOL012C, strain htz1",0.639 (inactive)
same,normalized growth,"S. cerevisiae deletion strains, locus YOL147C, strain pex11, stronger effect = lower value",0.965 (inactive)
same,normalized growth,"S. cerevisiae deletion strains, locus YOR061W, strain CKA2, stronger effect = lower value",0.929 (inactive)
same,normalized growth,"S. cerevisiae deletion strains, locus YOR069W, strain VPS5, stronger effect = lower value",0.962 (inactive)
same,normalized growth,"S. cerevisiae deletion strains, locus YOR136W, strain idh2, stronger effect = lower value",0.997 (inactive)
same,normalized growth,"S. cerevisiae deletion strains, locus YOR144C, strain elg1, stronger effect = lower value",0.947 (inactive)
same,normalized growth,"S. cerevisiae deletion strains, locus YOR184W, strain ser1, stronger effect = lower value",1.03 (inactive)
same,normalized growth,"S. cerevisiae deletion strains, locus YOR231W, strain MKK1, stronger effect = lower value",0.67 (active)
same,normalized growth,"S. cerevisiae deletion strains, locus YOR316C, strain cot1, stronger effect = lower value",0.941 (inactive)
same,normalized growth,"S. cerevisiae deletion strains, locus YPL055C, strain LGE1, stronger effect = lower value",0.922 (inactive)
same,normalized growth,"S. cerevisiae deletion strains, locus YPL241C, strain CIN2, stronger effect = lower value",0.953 (inactive)
same,normalized growth,"S. cerevisiae deletion strains, locus YPL256C, strain CLN2, stronger effect = lower value",0.679 (active)
same,normalized growth,"S. cerevisiae deletion strains, locus YPR119W, strain clb2, stronger effect = lower value",0.95 (inactive)
same,normalized growth,"S. cerevisiae deletion strains, locus YPR141C, strain kar3, stronger effect = lower value",0.924 (inactive)
same,normalized growth,"S. cerevisiae deletion strains, locus YPR163C, strain tif3, stronger effect = lower value",0.719 (active)
same,normalized growth,"S. cerevisiae deletion strains, locus YPR167C, strain met16, stronger effect = lower value",0.98 (inactive)
same,normalized growth,"S. cerevisiae deletion strains, strain wtn01, stronger effect = lower value",0.95 (inactive)
same,normalized growth,"S. cerevisiae strains, strain wild type, stronger effect = lower value",0.96 (inactive)
